PubChem BioAssay (NCATS)
Inconclusive results are not listed. Entries that show only a call come without a potency. Active and inactive are the calls of the source. Calls come from the whole dose curve; as a rule, active = well fitted inhibition curve with a large enough effect; inconclusive = small, poorly fitted or top-dose-only effect; inactive = flat fitted curve, though single readings scatter. *1 amine or outer side, *2 acyl side, *3 side chain or, on linkers, in order; H or OH if unused. Where a SMILES comes first, the peptide text is derived from it. Side-chain parts run from the residue outwards. [ ]: non-standard residue; d: D form. The star is where a group is joined. Ethylenediamine = C(CN[*:2])N[*:1]; Hyp = O=C(O)[C@@H]1C[C@@H](O)CN1; Phg = N[C@H](C(=O)O)c1ccccc1; CO = O=C([*:1])[*:2]; Bn = c1ccc(C*)cc1

These molecules were tested against Glutathione peroxidase 1 (Homo sapiens) (UniProt P07203) (assay: Primary qHTS Assay for Inhibitors of Recombinant Selenoprotein Glutathione Peroxidase 1 (GPX1) (AID 1845191)). Conditions: recombinant GPX1, GR-coupled NADPH fluorescence, 15 min; series mostly up to 48.8 µM.
Method in brief: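 Recombinant GPX1 (10 nM final) was preincubated with compound for 30 min at room temperature, then reacted with 1 mM GSH, 0.5 mM CHP, 0.5 mM NADPH and 100 nM glutathione reductase; NADPH fluorescence (340/450 nm) was read at 0 and 15 min.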
Note: nearly all actives have a fitted effect of over 65% in size.
Potency is the fitted concentration of half-maximal effect.

Sequence of Glutathione peroxidase 1 (Homo sapiens) (P07203 whole entry, looked up): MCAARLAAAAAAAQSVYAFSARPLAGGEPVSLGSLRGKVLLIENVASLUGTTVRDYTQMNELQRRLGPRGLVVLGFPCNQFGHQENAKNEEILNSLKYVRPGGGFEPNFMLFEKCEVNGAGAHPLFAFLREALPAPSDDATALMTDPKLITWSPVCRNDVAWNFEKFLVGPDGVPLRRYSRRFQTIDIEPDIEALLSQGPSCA

| SMILES | Potency | outcome |
| --- | --- | --- |
| CC[C@H]1[C@@H](O)[C@@H]2[C@H](CC[C@]3(C)[C@@H]([C@H](C)CCC(=O)O)CC[C@@H]23)[C@@]2(C)CC[C@@H](O)C[C@@H]12 | inactive |  |
| CC(=O)OCC1=C(C(=O)O)N2C(=O)[C@@H](NC(=O)[C@H](N)c3ccccc3)[C@H]2SC1 | 10.1 µM (active) |  |
| [2H]N[C@@H](Cc1ccccc1)C(=O)N1CCC[C@H]1C(=O)N[C@@H](CCCNC(=N)N)C(=O)N1CCC[C@H]1C(=O)NCC(=O)NCC(=O)NCC(=O)NCC(=O)N[C@@H](CC(N)=O)C(=O)NCC(=O)N[C@@H](CC(=O)O)C(=O)N[C@@H](Cc1ccccc1)C(=O)N[C@@H](CCC(=O)O)C(=O)N[C@@H](CCC(=O)O)C(=O)N[C@H](C(=O)N1CCC[C@H]1C(=O)N[C@@H](CCC(=O)O)C(=O)N[C@@H](CCC(=O)O)C(=O)N[C@@H](Cc1ccc(O)cc1)C(=O)N[C@@H](CC(C)C)C(=O)O)[C@@H](C)CC |  | inactive [at 9.52 µM] |
| CC(=O)OCC(=O)[C@@]1(O)[C@H](C)C[C@H]2[C@@H]3C[C@H](F)C4=CC(=O)C=C[C@]4(C)[C@@]3(F)[C@@H](O)C[C@@]21C | inactive |  |
| CCCCC(F)(F)C1(O)CCC2C(CC(=O)C2CCCCCCC(=O)O)O1 (configuration not stated) | inactive |  |
| O=C(/C=C/c1ccc(Cl)cc1)N1CCC2(CC1)CN(Cc1ccc(Cl)c(Cl)c1)C(=O)O2 | inactive |  |
| OC[C@H]1OC(O)C[C@@H](O)[C@@H]1O (some centres not stated) | inactive |  |
| CC(=O)NC(C=O)C(O)C(O)[C@H](O)CO (some centres not stated) | inactive |  |
| COc1cc(N)cn[n+]1-c1ccccc1 | inactive |  |
| CC1CCCC(C)N1C(=S)Nc1cccc(C(F)(F)F)c1 (configuration not stated) | 22.7 µM (active) |  |
| CCCC[C@H](C)C[C@H](O)/C=C/[C@H]1[C@H](O)CC(=O)[C@@H]1CCCC/C=C/C(=O)O | inactive |  |
| CCCCCC(O)/C=C/[C@@H]1C(CCCCCCC(=O)O)C(=O)C[C@@H]1O (some centres not stated) | inactive |  |
| CC(C)C(=O)OCC(=O)[C@@]12OC(C3CCCCC3)O[C@@H]1C[C@H]1[C@@H]3CCC4=CC(=O)C=C[C@]4(C)[C@H]3[C@@H](O)C[C@@]12C (some centres not stated) | inactive |  |
| OC[C@H]1O[C@H](O)[C@H](O)[C@@H](O)[C@@H]1O | inactive |  |
| CC(C=CC1=C(C)CCCC1(C)C)=CC=CC(C)=CC(=O)Oc1c(C)c(C)c2c(c1C)CC[C@@](C)(CCC[C@H](C)CCC[C@H](C)CCCC(C)C)O2 |  | inactive [at 4.49 µM] |
| NCCCC[C@@H]1NC(=O)[C@@H](Cc2c[nH]c3ccccc23)NC(=O)[C@H](c2ccccc2)NC(=O)[C@@H]2C[C@@H](OC(=O)NCCN)CN2C(=O)[C@H](Cc2ccccc2)NC(=O)[C@H](Cc2ccc(OCc3ccccc3)cc2)NC1=O (cyclo([Hyp]([CO-Ethylenediamine])[Phg][dW]KY(Bn)F)) | inactive |  |
| CCCCCCCCCCCCOC(=O)CS(=O)(=O)O | inactive |  |
| NC(N)=NCCC[C@@H](N)C(=O)N[C@@H](CCCN=C(N)N)C(=O)N1CCC[C@H]1C(=O)N1C[C@H](O)C[C@H]1C(=O)NCC(=O)N[C@@H](Cc1cccs1)C(=O)N[C@@H](CO)C(=O)N1Cc2ccccc2C[C@@H]1C(=O)N1[C@H](C(=O)N[C@@H](CCCN=C(N)N)C(=O)O)C[C@@H]2CCCC[C@@H]21 | inactive |  |

The molecules below were run against Phospholipid hydroperoxide glutathione peroxidase GPX4 (Homo sapiens) (UniProt P36969) (assay: Primary qHTS Assay for Inhibitors of Recombinant Selenoprotein Glutathione Peroxidase 4 (GPX4) (AID 1845192)). Conditions: recombinant GPX4, GR-coupled NADPH fluorescence, 15 min; series mostly up to 50 µM.
Method in brief: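 GR-coupled readout: 100 nM GR, 1 mM GSH, 0.5 mM NADPH; NADPH fluorescence (ex 340/em 450 nm) read at t=0 and after 15 min RT. GPX4 200 nM, preincubated 30 min with compound; substrate 0.5 mM CHP.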

Sequence of Phospholipid hydroperoxide glutathione peroxidase GPX4 (Homo sapiens) (P36969 whole entry, looked up): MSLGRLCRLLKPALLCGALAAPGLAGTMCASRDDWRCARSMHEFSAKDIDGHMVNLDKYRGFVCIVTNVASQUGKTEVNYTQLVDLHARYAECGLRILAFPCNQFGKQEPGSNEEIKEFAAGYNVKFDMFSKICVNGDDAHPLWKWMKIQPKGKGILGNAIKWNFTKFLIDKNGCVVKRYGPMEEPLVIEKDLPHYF

| SMILES | Potency | outcome |
| --- | --- | --- |
| CCC(=O)O[C@@H]1[C@@H](C)O[C@@H](O[C@H]2[C@H](N(C)C)[C@@H](O)[C@H](O[C@H]3[C@@H](CC=O)C[C@@H](C)[C@@H](OC(C)=O)/C=C/C=C/C[C@@H](C)OC(=O)C[C@@H](OC(=O)CC)[C@@H]3OC)O[C@@H]2C)C[C@]1(C)OC(C)=O | inactive |  |
| CCCCC[C@@H](O)CC[C@H]1[C@@H]2Cc3cccc(OCC(=O)O)c3C[C@@H]2C[C@@H]1O | inactive |  |
| O=C(O)[C@H]1OC(O)[C@H](O)[C@@H](O)[C@@H]1O (some centres not stated) | inactive |  |
| CC[C@H](C)[C@@H]([C@@H](CC(=O)N1CCC[C@H]1[C@H](OC)[C@@H](C)C(=O)NCCc1ccccc1)OC)N(C)C(=O)[C@@H](NC(=O)[C@H](C(C)C)N(C)C)C(C)C | inactive |  |
| C=C1CC[C@H](O)C/C1=C\C=C1/CCC[C@]2(C)[C@@H]([C@H](C)CC[C@H](O)C(C)(C)O)CC[C@@H]12 | 14.1 µM (active) |  |
| O=c1c2c(c1=O)N(CCP(=O)(O)O)CCCN2 | inactive |  |
| O=P(O)(O)OC1C(OP(=O)(O)O)C(OP(=O)(O)O)C(OP(=O)(O)O)C(OP(=O)(O)O)C1OP(=O)(O)O (configuration not stated) | inactive |  |
| C=CCN1CC[C@]23c4c5ccc(O)c4O[C@H]2[C@@H](OCCOCCOCCOCCOCCOCCOCCOC)CC[C@@]3(O)[C@H]1C5 | inactive |  |
| CC(C)OC(=O)CCC/C=C\C[C@@H]1[C@@H](/C=C/[C@@H](O)COc2cccc(C(F)(F)F)c2)[C@H](O)C[C@@H]1O | inactive |  |
| COC(=S)NCCn1c([N+](=O)[O-])cnc1C | inactive |  |
| CCc1ccc(N(CC(C)C)S(=O)(=O)c2ccc(OCC3CCOCC3)c(CO)c2)cc1 | inactive |  |
| O=C(Nc1ccc(-c2ccnc(Nc3ccc(N4CCOCC4)cc3)n2)cc1)[C@@H]1CCCN1 | inactive |  |
| CC[C@@]1([C@@H]2O[C@@H]([C@H]3O[C@@](O)(CO)[C@H](C)C[C@@H]3C)C[C@@H]2C)CC[C@H]([C@]2(C)CCC3(C[C@H](O)[C@@H](C)[C@@H]([C@@H](C)[C@@H](OC)[C@H](C)C(=O)O)O3)O2)O1 (some centres not stated) | inactive |  |
| Cc1cc2nc3c(=O)[nH]c(=O)nc-3n(C[C@H](O)[C@H](O)[C@H](O)COP(=O)(O)OP(=O)(O)OC[C@H]3O[C@@H](n4cnc5c(N)ncnc54)[C@H](O)[C@H]3O)c2cc1C | inactive |  |
| CN(C)CC(=O)O | inactive |  |
| Cc1cc(CC(C)C[Si](C)(O[Si](C)(C)C)O[Si](C)(C)C)c(O)c(-n2nc3ccccc3n2)c1 (configuration not stated) | inactive |  |
| CCCCCCO[C@@H](C)c1cccc(-c2csc(NC(=O)c3cc(Cl)c(/C=C(\C)C(=O)O)c(Cl)c3)n2)c1OC | 2.51 µM (active) |  |
| C[C@H](CCC(=O)O)[C@H]1CC[C@H]2[C@@H]3CC[C@@H]4C[C@H](O)CC[C@]4(C)[C@@H]3C[C@H](O)[C@]12C | inactive |  |
| CN[C@@H]1[C@@H](O[C@H]2O[C@H](CO)[C@@H](N)[C@H](O)[C@H]2O)O[C@H]2C[C@@H](N)[C@H](O[C@H]3[C@H](O)[C@@H](O)[C@H](N)C[C@@H]3N)O[C@@H]2[C@@H]1O | inactive |  |
| CCC(=O)O[C@]1(C(=O)COC(C)=O)CC[C@H]2[C@@H]3CCC4=CC(=O)CC[C@]4(C)[C@H]3[C@@H](O)C[C@@]21C | inactive |  |

| SMILES | Potency | outcome |
| --- | --- | --- |
| CC(C)NC(=O)C1CCC(n2c(NC(=O)c3ccc(F)cc3)nc3ccc(CN4CCC(C(C)(C)O)CC4)cc32)CC1 (configuration not stated) | inactive |  |
| CC[C@H]1[C@@H](O)[C@@H]2[C@H](CC[C@]3(C)[C@@H]([C@H](C)CCC(=O)O)CC[C@@H]23)[C@@]2(C)CC[C@@H](O)C[C@@H]12 | 11.2 µM (active) |  |
| CC(=O)OCC1=C(C(=O)O)N2C(=O)[C@@H](NC(=O)[C@H](N)c3ccccc3)[C@H]2SC1 | 15.8 µM (active) |  |
| [2H]N[C@@H](Cc1ccccc1)C(=O)N1CCC[C@H]1C(=O)N[C@@H](CCCNC(=N)N)C(=O)N1CCC[C@H]1C(=O)NCC(=O)NCC(=O)NCC(=O)NCC(=O)N[C@@H](CC(N)=O)C(=O)NCC(=O)N[C@@H](CC(=O)O)C(=O)N[C@@H](Cc1ccccc1)C(=O)N[C@@H](CCC(=O)O)C(=O)N[C@@H](CCC(=O)O)C(=O)N[C@H](C(=O)N1CCC[C@H]1C(=O)N[C@@H](CCC(=O)O)C(=O)N[C@@H](CCC(=O)O)C(=O)N[C@@H](Cc1ccc(O)cc1)C(=O)N[C@@H](CC(C)C)C(=O)O)[C@@H](C)CC |  | inactive [at 9.73 µM] |
| CC(=O)OCC(=O)[C@@]1(O)[C@H](C)C[C@H]2[C@@H]3C[C@H](F)C4=CC(=O)C=C[C@]4(C)[C@@]3(F)[C@@H](O)C[C@@]21C | inactive |  |
| CCCCC(F)(F)C1(O)CCC2C(CC(=O)C2CCCCCCC(=O)O)O1 (configuration not stated) | inactive |  |
| O=C(/C=C/c1ccc(Cl)cc1)N1CCC2(CC1)CN(Cc1ccc(Cl)c(Cl)c1)C(=O)O2 | inactive |  |
| OC[C@H]1OC(O)C[C@@H](O)[C@@H]1O (some centres not stated) | inactive |  |
| CC(=O)NC(C=O)C(O)C(O)[C@H](O)CO (some centres not stated) | inactive |  |
| COc1cc(N)cn[n+]1-c1ccccc1 | inactive |  |
| CC1CCCC(C)N1C(=S)Nc1cccc(C(F)(F)F)c1 (configuration not stated) | 11.2 µM (active) |  |
| CCCC[C@H](C)C[C@H](O)/C=C/[C@H]1[C@H](O)CC(=O)[C@@H]1CCCC/C=C/C(=O)O | inactive |  |
| CCCCCC(O)/C=C/[C@@H]1C(CCCCCCC(=O)O)C(=O)C[C@@H]1O (some centres not stated) | inactive |  |
| CC(C)C(=O)OCC(=O)[C@@]12OC(C3CCCCC3)O[C@@H]1C[C@H]1[C@@H]3CCC4=CC(=O)C=C[C@]4(C)[C@H]3[C@@H](O)C[C@@]12C (some centres not stated) | inactive |  |
| OC[C@H]1O[C@H](O)[C@H](O)[C@@H](O)[C@@H]1O | inactive |  |
| CC(C=CC1=C(C)CCCC1(C)C)=CC=CC(C)=CC(=O)Oc1c(C)c(C)c2c(c1C)CC[C@@](C)(CCC[C@H](C)CCC[C@H](C)CCCC(C)C)O2 |  | inactive [at 4.52 µM] |
| NCCCC[C@@H]1NC(=O)[C@@H](Cc2c[nH]c3ccccc23)NC(=O)[C@H](c2ccccc2)NC(=O)[C@@H]2C[C@@H](OC(=O)NCCN)CN2C(=O)[C@H](Cc2ccccc2)NC(=O)[C@H](Cc2ccc(OCc3ccccc3)cc2)NC1=O (cyclo([Hyp]([CO-Ethylenediamine])[Phg][dW]KY(Bn)F)) | inactive |  |
| CCCCCCCCCCCCOC(=O)CS(=O)(=O)O | 14.1 µM (active) |  |
| NC(N)=NCCC[C@@H](N)C(=O)N[C@@H](CCCN=C(N)N)C(=O)N1CCC[C@H]1C(=O)N1C[C@H](O)C[C@H]1C(=O)NCC(=O)N[C@@H](Cc1cccs1)C(=O)N[C@@H](CO)C(=O)N1Cc2ccccc2C[C@@H]1C(=O)N1[C@H](C(=O)N[C@@H](CCCN=C(N)N)C(=O)O)C[C@@H]2CCCC[C@@H]21 | inactive |  |
